# An excerpt weighted towards active compounds, which were near 7.3% of everything screened.
# Rab9 promoter act: activators of Rab9 promoter; Potency, µM (series often up to 9.22 µM), inactives show top-dose activation, negative = inhibition, actives largely listed as activators; Huh7 Rab9 promoter-luciferase reporter, luminescence, 24 h; actives 2.8% (n = 320,000); further: % of control where 0% means no effect; nearly all actives have a fitted effect of over 60% in size
#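 Quantitative HTS format; Huh7 Rab9-luciferase reporter cells (1500/well) receive compound 2 h post-plating, incubate 24 h at 37 °C, then get luciferase reagent for 10 min before luminescence reading.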
# NPC1 prom act: activators of NPC1 promoter; Potency, µM (doses to about 9.22 µM), inactives show at the highest dose activation, hits mostly activators; AID 485313; actives 2.4% (n = 320,000); Huh7 NPC1 promoter luciferase reporter, 24 h; further: % of control where 0% means no effect; nearly all actives have a fitted effect of over 60% in size
#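 Readout is luciferase luminescence, reflecting NPC1 promoter activation in stably transfected Huh7 cells after 24 h compound exposure at 37 °C in reduced-serum medium with 10% FBS.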
# SMN2 splice up: enhancers of SMN2 splice variant expression | actives 2.8% (n = 210,000) | Potency, µM (highest dose often 46.1 µM), for inactives: at the top dose activity change, positive = activation, usual class: activators | HEK293 SMN2-luciferase splicing reporter, luminescence, 30-36 h; further: % of control where 0% means no effect; nearly all actives have a fitted effect of over 55% in size
#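 HEK293 cells carry an SMN2 […]–luciferase reporter in which exon 7 inclusion puts luciferase in frame. Cells were plated 10-12 h before compound addition, then incubated 30-36 h at 37C. ONE-Glo luminescence was read; sodium butyrate at 4.5 mM final served as control.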
# FLuc modulator: firefly luciferase modulation, counter-screen for miR-21 project; AID 588342; actives 6.9% (n = 360,000); purified FLuc, Km substrates, luminescence inhibition; P08659; Potency, µM (titrated, usually from 57.5 µM), for inactives: at the top dose activity change, negative = inhibition, usual class: inhibitors;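 further: plate controls were vehicle for no effect and reference inhibitor for full effect; nearly all actives have a fitted effect of over 55% in size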
# Target sequence (P08659 whole entry, looked up): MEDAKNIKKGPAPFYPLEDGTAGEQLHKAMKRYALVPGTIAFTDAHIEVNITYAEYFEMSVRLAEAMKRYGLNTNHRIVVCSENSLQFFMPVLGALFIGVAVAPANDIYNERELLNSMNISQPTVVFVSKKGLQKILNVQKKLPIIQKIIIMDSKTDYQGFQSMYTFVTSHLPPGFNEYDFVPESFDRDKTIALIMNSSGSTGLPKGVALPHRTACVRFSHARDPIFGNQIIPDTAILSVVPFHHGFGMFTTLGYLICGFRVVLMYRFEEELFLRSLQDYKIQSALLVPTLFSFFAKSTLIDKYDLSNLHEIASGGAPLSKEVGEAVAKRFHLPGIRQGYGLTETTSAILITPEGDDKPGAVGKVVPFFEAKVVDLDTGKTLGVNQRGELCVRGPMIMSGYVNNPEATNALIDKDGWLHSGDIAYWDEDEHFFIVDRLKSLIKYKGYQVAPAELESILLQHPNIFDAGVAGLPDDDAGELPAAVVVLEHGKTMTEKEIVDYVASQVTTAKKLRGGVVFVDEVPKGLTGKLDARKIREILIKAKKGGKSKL
#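 Purified P. pyralis luciferase, 10 nM final, with Km-level 10 uM D-luciferin and 10 uM ATP in 50 mM Tris acetate pH 7.5, 10 mM Mg acetate, 0.01% Tween-20, 0.05% BSA; 6-point qHTS titration about 60 µM downward; luminescence read.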
# ELG1 genotox: induces genotoxicity in HEK293T cells with luciferase-tagged ELG1; AID 504466; actives 1.3% (n = 330,000); HEK293T ELG1-luciferase reporter, luminescence, 16 h; Potency, µM (doses to about 46 µM), without a hit: at the top dose activity change, positive = activation, actives largely listed as activators; further: % of control where 0% means no effect; nearly all actives have a fitted effect of over 60% in size
#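 Step 1: seed 2,000 HEK293T ELG1-luciferase cells per well. Step 2: add compound or DMSO, incubate 16 hr at 37 °C. Step 3: ONE-Glo, 30 min at room temperature, read luminescence.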
# Luc counter: counter-screen: inhibitors of Kinase-Glo firefly luciferase | Q27757 | Kinase-Glo luciferase, ATP luminescence, 8 min | Potency, µM (doses to about 38.3 µM), for inactives: top-dose activity change, negative = inhibition, actives largely listed as inhibitors | actives 0.28% (n = 200,000) | AID 1379; further: on the % scale 0 is the no-effect control and ±100 the full control effect; nearly all actives have a fitted effect of over 60% in size
#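 Luminescence was the read-out, taken after 8-minute incubation at ambient temperature. Luciferase turned over luciferin with 10 uM ATP in imidazole pH 7.2 buffer containing KCl, MgCl2, Tween 20 and BSA.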
# * hit, by the source's call; ? = inconclusive; · = no result given; [ ] = another dose, or the depositor's remark. The call rests on the fitted dose curve; in most records, active means well fitted curve in the direction sought with a large enough effect; inconclusive means small, poorly fitted or top-dose-only effect, or another doubt; inactive means no such curve, though single readings can be large; an effect the other way counts as inactive or inconclusive. Potency means the concentration at half of the fitted maximal effect.
SMILES,Rab9 promoter act,NPC1 prom act,SMN2 splice up,FLuc modulator,ELG1 genotox,Luc counter
CCN(CC)S(=O)(=O)c1ccc(C(=O)Oc2ccc3c(c2)OCO3)cc1,1.4%[1.84 µM],-0.2%,1.5%,-1.2%,1.6%,-0.8%
CN(C)c1ccc(/C=C/C=C2/SC(=S)N(c3ccccc3)C2=O)cc1,?,?,-65.2%,4.78µM*,14.0%,?
CCCn1nnc2ccccc2c1=O,-3.6%,-0.5%,-0.5%,-5.8%,-1.4%,-0.9%
CCCCCNC(=O)c1c[nH]c2ccc(S(=O)(=O)N3CCC(C)CC3)cc2c1=O,·,·,·,-9.4%,·,·
COc1cccc(Cn2ncc3c4sc(B(O)O)cc4n(C)c3c2=O)c1,-2.6%,-11.2%,·,-3.2%,·,·
CO[C@@H](CCO)C[C@H]1O[C@H](C(=O)OC(C)C)CC[C@@H]1C,·,·,-0.9%,·,·,0.2%
CCC1(c2ccc(F)cc2)NC(=O)N(CC(=O)Nc2ccc3c(c2)OCCO3)C1=O (configuration not stated),·,·,·,·,0.1%,·
CC(=O)CSc1nnc(Cc2ccc([N+](=O)[O-])cc2)o1,-6.1%,-4.9%,7.6%,-1.2%,2.7%,2.1%
O=C(Nc1ccc(C(F)(F)F)cc1)C1CCCN(c2cnccn2)C1 (configuration not stated),·,·,-20.1%,-2.1%,·,·
COC(=O)c1cccc(-c2noc(-c3ccccc3F)n2)c1,0.282µM*,?,·,1.69µM*,?,·
S=c1[nH]nc(-c2cccs2)n1/N=C/c1cn(-c2ccccc2)nc1-c1cccs1,?,?,·,0.675µM*,?,·
CC(C)n1cc(NC(=O)c2cc(-c3ccccc3)on2)cn1,-8.6%,-16.1%,6.0%,15.1µM*,18.4µM*,-5.8%
CC(N)(C(=O)O)c1ccc(S(=O)(=O)O)cc1 (configuration not stated),·,·,15.8%,·,·,·
COc1ccc(CNc2ccc([N+](=O)[O-])cn2)cc1,3.98µM*,3.16µM*,·,10.7µM*,?,·
C/C(=N\NC(=O)c1ccc([N+](=O)[O-])cc1Cl)c1ccccc1,3.55µM*,?,·,?,?,0.4%
Cc1c(C(=O)N2CCC(C)CC2)c(S(=O)(=O)Nc2cccc(C#N)c2)c(C)n1C,·,·,·,-12.1%,·,·
O=C(NN1C(=O)/C(=C/C=C/c2ccccc2)SC1=S)c1ccncc1,2.6%,-6.5%,-20.1%,13.5µM*,-4.7%,7.4%
CSc1cccc(NC(=O)C2CCCN(C(=O)c3cnn(-c4ccc(F)cc4)c3-n3cccc3)C2)c1 (configuration not stated),·,·,·,-17.0%,·,·
COC(=O)c1sc(NC(=O)c2ccc([N+](=O)[O-])o2)c(C#N)c1C,-9.4%,-1.1%,·,26.9µM*,-7.6%,·
N/C(=N\OC(=O)COc1ccc(Cl)cc1Cl)c1ccncc1,0.631µM*,2.82µM*,·,3.01µM*,?,-2.6%
O=C(CCCOc1ccccc1)Nc1ccc2c(c1)OCCO2,2.8%,0.9%,·,12µM*,?,-2.9%
CC(C)(C)c1ccc(OC(=O)c2ccc3snnc3c2)cc1,-5.4%,-2.3%,-10.4%,?,-0.3%,3.0%
Cc1ccc(O)c(NC(=O)c2ccc3c(c2)C(=O)N(Cc2cccnc2)C3=O)c1,-0.8%,1.2%,·,1.9µM*,7.6%,·
Cc1cccc(OCC(=O)Nc2ccc3c(c2)OCCO3)c1,3.16µM*,?,9.6%,6.01µM*,6.51µM*,0.7%
CCCSCCCNC(=O)CN1C(=O)COc2ccc(S(=O)(=O)N3CCC(C)CC3)cc21,·,·,5.1%,3.2%,·,·
SMILES,Rab9 promoter act,NPC1 prom act,SMN2 splice up,FLuc modulator,ELG1 genotox,Luc counter
CCc1ccc(OCC(=O)Nc2ncn[nH]2)cc1,4.47µM*,?,?,13.5µM*,?,-5.1%
CCCC(CCC)C(=O)Nc1cccc(-c2cn3cccnc3n2)c1,·,·,·,-1.2%,·,·
COc1ccc(-n2ccnc(NCc3cccs3)c2=O)cc1,·,·,·,-13.4%,·,·
Cc1cccc(C2Nc3ccccc3C(=O)N2CCc2ccccc2)n1 (configuration not stated),14.9%,2.2%,?,?,0.3%,-2.3%
CCn1c(CNc2ccc(C(=O)O)cc2)nc2ccccc21,·,·,-2.4%,-4.5%,·,-3.7%
CCCn1c2ccccc2c2cnn(CC(=O)NCc3ccc(OC)cc3)c(=O)c21,·,·,·,1.5%,·,·
COc1ccc(CNC(=O)c2ccc(C(C)(C)C)cc2)cc1,2.82µM*,3.16µM*,·,3.01µM*,?,0.9%
Cc1cc(/C=C(\C#N)C(=O)O)c(C)n1C1CC1,2.2%,-1.0%,-11.6%,?,0.2%,-0.5%
O=[N+]([O-])c1cc(/C=N\Nc2nccs2)ccc1O,1.4%,5.4%,?,16.9µM*,-4.7%,-20.5%
Fc1ccc(-n2nnc(-c3nccs3)n2)cc1,0.501µM*,0.501µM*,·,3.38µM*,3.66µM*,·
CC(=O)Nc1ccc(Oc2ccc(-c3noc(C)n3)cc2)cc1,·,·,5.4%,-9.5%,·,-4.0%
CN1CCCC1CCNc1ccc2oc3ccccc3c(=O)c2c1 (configuration not stated),-3.7%,17.5%,·,4.78µM*,?,·
COc1ccccc1-c1cc(C(=O)N2CCOCC2)no1,2.24µM*,?,·,13.5µM*,2.91µM*,·
COc1ccc2c(c1)OC/C(=C/c1ccc(OC)c(OC)c1)C2=O,·,·,-103.0%,·,·,-10.0%
Cc1cccc(NC(=O)Cn2cc(C(=O)C3CCCCC3)c3ccccc32)c1,·,·,-8.0%,-2.4%,·,·
N/C(=N/OC(=O)c1ccccc1Cl)c1ncc([N+](=O)[O-])s1,1.4%,?,·,4.26µM*,?,·
O=C(CC(=O)c1cccc([N+](=O)[O-])c1)Nc1ccccc1Cl,11.9%,16.4%,-11.7%,23.9µM*,3.4%,-0.2%
O=C(Nc1ccc(F)cc1)Nc1ccc2ccccc2n1,22.7%,?,·,2.4%,12.3%,·
Cc1ccc(-c2cn3c(n2)sc2cc(C(=O)NCCC4=CCCCC4)ccc23)c(C)c1,·,·,·,-5.3%,·,·
CCN(CC)c1ccc(/C=C(\C#N)c2ccccn2)cc1,0.126µM*,0.447µM*,1.41µM*,1.07µM*,?,-10.8%
CCN(CC)c1ccc(C=Nc2ccc(C#N)cc2)c(O)c1,0.7%,-0.2%,-6.6%,-11.6%,9.4%,-1.4%
N#Cc1cc2c(nc1SC1CC(=O)N(c3ccccc3)C1=O)CCC2 (configuration not stated),-13.4%,-11.0%,-78.1%,10.7µM*,2.6%,-4.7%
COc1ccc(-c2noc(CN(C(=O)C(C)Oc3ccc(C)cc3)C(C)C)n2)cc1 (configuration not stated),·,·,-17.6%,0.7%,·,·
O=C(NC(=S)Nc1cc(-c2nc3ccccc3[nH]2)ccc1Cl)c1ccc2c(c1)OCO2,2.2%,-1.4%,26.7%,6.75µM*,2.6%,-8.8%
O=C(N/N=C/C1CC=CCC1)c1ccc(O)cc1O (configuration not stated),3.0%,-1.3%,3.5%,19µM*,0.3%,-1.3%
